# Source: the supplement of paper PMC8728848
# This excerpt belongs to a sample that is enriched for the strongest signals.
# B1: AntigenI/IIA3VP1 (Streptococcus mutans), C9E3B4 (protein)
# chain: AANEADYQAKLTAYQTELARVQKANADAKAAYEAAVAANNAANAALTAENTAIKKRNADAKADYEAKLAKYQADLAKYQKDLADYPVKLKAYEDEQASIKAALAELEKHKNEDGNLTEPSAQNLVYDLEPNANLSLTTDGKFLKASAVDDAFSKSTSKAKYDQKILQLDDLDITNLEQSNDVASSMELYGNFGDKAGWSTTVSNNSQVKWGSVLLERGQSATATYTNLQNSYYNGKKISKIVYKYTVDPKSKFQGQKVWLGIFTDPTLGVFASAYTGQVEKNTSIFIKNEFTFYDEDGKPINFDNALLSVASLNREHNSIEMAKDYSGKFVKISGSSIGEKNGMIYATDTLNFKQGEGGSRWTMYKNSQAGSGWDSSDAPNSWYGAGAIKMSGPNNYVTVGATSATNVMPVSDMPVVPGKDNTDGKKPNIWYSLNGKIRAVNVPKVTKEKPTPPVKPTAPTKPTYETEKPLKPAPVAPNYEKEPTPPTRLEHHHHHH
# Tests used:
# Assay in all cases: glycan array binding signal (z-score within array); higher = stronger binding
# Settings in all cases: glycan notation: IUPAC condensed, linker removed
# [1] = molecular target: GalNAc(b1-3)GalNAc
# Procedure, shortened: (§1)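 The binding signal is a Z-score computed within each array. Data were drawn from 3228 arrays in the Consortium for Functional Glycomics database, restricted to those with a known protein sequence. Scores were averaged over arrays of the same protein sequence at different concentrations or buffers, and over linkers, and negative values can be taken as non-binding.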
# [2] = molecular target: GalNAc(b1-3)GlcNAc
# Procedure, shortened: as §1
# [3] = molecular target: GalNAc(b1-4)GlcNAc(b1-2)Man(a1-3)[GalNAc(b1-4)GlcNAc(b1-2)Man(a1-6)]Man(b1-4)GlcNAc(b1-4)GlcNAc
# Procedure, shortened: as §1
# [4] = molecular target: GlcA(b1-3)GlcNAc
# Procedure, shortened: as §1
# [5] = molecular target: GlcNAc(b1-2)[GlcNAc(b1-4)]Man(a1-3)[GlcNAc(b1-4)][GlcNAc(b1-2)Man(a1-6)]Man(b1-4)GlcNAc(b1-4)GlcNAc
# Procedure, shortened: as §1
# [6] = molecular target: GlcNAc(b1-3)Gal(b1-4)GlcNAc(b1-3)Gal(b1-4)GlcNAc(b1-3)Gal(b1-4)GlcNAc(b1-3)Gal(b1-4)GlcNAc(b1-2)Man(a1-3)[GlcNAc(b1-3)Gal(b1-4)GlcNAc(b1-3)Gal(b1-4)GlcNAc(b1-3)Gal(b1-4)GlcNAc(b1-3)Gal(b1-4)GlcNAc(b1-2)Man(a1-6)]Man(b1-4)GlcNAc(b1-4)[Fuc(a1-6)]GlcNAc
# Procedure, shortened: as §1
# [7] = molecular target: Kdn(a2-6)Gal(b1-4)GlcNAc
# Procedure, shortened: as §1
# [8] = molecular target: Man(a1-2)Man(a1-3)[Man(a1-2)Man(a1-6)]Man
# Procedure, shortened: as §1
# [9] = molecular target: Man(a1-2)Man(a1-6)[Man(a1-3)]Man(a1-6)[Man(a1-2)Man(a1-2)Man(a1-3)]Man(b1-4)GlcNAc(b1-4)GlcNAc
# Procedure, shortened: as §1
# [10] = molecular target: Neu5Ac(a2-3)Gal(b1-3)GalNAc(b1-3)Gal(a1-4)Gal(b1-4)Glc
# Procedure, shortened: as §1
# [11] = molecular target: Neu5Ac(a2-3)Gal(b1-4)GlcNAc(b1-2)Man
# Procedure, shortened: as §1
# [12] = molecular target: Neu5Ac(a2-3)Gal(b1-4)GlcNAc(b1-3)Gal(b1-4)GlcNAc(b1-3)[Neu5Ac(a2-3)Gal(b1-4)GlcNAc(b1-3)Gal(b1-4)GlcNAc(b1-6)]GalNAc
# Procedure, shortened: as §1
# [13] = molecular target: Neu5Ac(a2-3)Gal(b1-4)GlcNAc(b1-3)Gal(b1-4)GlcNAc(b1-6)[Gal(b1-3)]GalNAc
# Procedure, shortened: as §1
# [14] = molecular target: Neu5Ac(a2-3)Gal(b1-4)GlcNAc6S
# Procedure, shortened: as §1
# [15] = molecular target: Neu5Ac(a2-3)Gal6S(b1-4)GlcNAc
# Procedure, shortened: as §1
# [16] = molecular target: Neu5Ac(a2-3)GalNAc
# Procedure, shortened: as §1
# [17] = molecular target: Neu5Ac(a2-6)Gal(b1-3)GlcNAc(b1-3)[Gal(b1-4)GlcNAc(b1-6)]Gal(b1-4)Glc
# Procedure, shortened: as §1
# [18] = molecular target: Neu5Ac(a2-6)Gal(b1-4)GlcNAc(b1-2)[Neu5Ac(a2-6)Gal(b1-4)GlcNAc(b1-4)]Man(a1-3)[GlcNAc(b1-4)][Neu5Ac(a2-6)Gal(b1-4)GlcNAc(b1-4)Man(a1-6)]Man(b1-4)GlcNAc(b1-4)GlcNAc
# Procedure, shortened: as §1
# [19] = molecular target: Neu5Ac(a2-6)Gal(b1-4)GlcNAc(b1-2)[Neu5Ac(a2-6)Gal(b1-4)GlcNAc(b1-6)]Man(a1-6)[Neu5Ac(a2-6)Gal(b1-4)GlcNAc(b1-2)Man(a1-3)][GlcNAc(b1-4)]Man(b1-4)GlcNAc(b1-4)GlcNAc
# Procedure, shortened: as §1
# [20] = molecular target: Neu5Ac(a2-6)Gal(b1-4)GlcNAc(b1-3)Gal(b1-3)GlcNAc
# Procedure, shortened: as §1
# [21] = molecular target: Neu5Ac(a2-8)Neu5Ac(a2-3)Gal(b1-3)GalNAc(b1-4)[Neu5Ac(a2-8)Neu5Ac(a2-3)]Gal(b1-4)Glc
# Procedure, shortened: as §1
# [22] = molecular target: Neu5Gc(a2-3)Gal(b1-3)[Fuc(a1-4)]GlcNAc
# Procedure, shortened: as §1
binder,measurement,setting,value
B1,glycan array binding signal (z-score),[1],1.37
same,glycan array binding signal (z-score),[2],-0.475
same,glycan array binding signal (z-score),[3],-0.868
same,glycan array binding signal (z-score),[4],-0.575
same,glycan array binding signal (z-score),[5],-1.35
same,glycan array binding signal (z-score),[6],3.23
same,glycan array binding signal (z-score),[7],-1.05
same,glycan array binding signal (z-score),[8],-0.805
same,glycan array binding signal (z-score),[9],0.975
same,glycan array binding signal (z-score),[10],0.492
same,glycan array binding signal (z-score),[11],0.921
same,glycan array binding signal (z-score),[12],0.324
same,glycan array binding signal (z-score),[13],-0.29
same,glycan array binding signal (z-score),[14],-0.627
same,glycan array binding signal (z-score),[15],-0.68
same,glycan array binding signal (z-score),[16],-1.05
same,glycan array binding signal (z-score),[17],0.439
same,glycan array binding signal (z-score),[18],1.05
same,glycan array binding signal (z-score),[19],0.993
same,glycan array binding signal (z-score),[20],-1.1
same,glycan array binding signal (z-score),[21],-0.035
same,glycan array binding signal (z-score),[22],-0.885
